# From PubChem BioAssay (NCI)
# Several values for one entry are separate records, joined by “and”; a condition that tells them apart may be missing. Identical values can stand only once. The panel holds about 83,000 compounds, 20% with a hit somewhere; the sample as a whole holds those more often.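 Percent growth is the endpoint: 0 to 100 indicates growth inhibition (40 means 60% inhibition), 0 means no net growth, and negative values indicate cell death.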 Activity calls are given as the source filed them. How the source made its calls: active means growth percent below 10; inactive means the rest.
# How the values were obtained:
# Test in all cases: NCI-60 one-dose screen, 48 h (100 = growth as untreated, 0 = no growth, -100 = all killed)
# Details in all cases: 10 µM unless noted
# HT29 colon = test system: HT29 colon
# SNB-19 CNS = test system: SNB-19 CNS
# U251 CNS = test system: U251 CNS
# PC-3 prostate = test system: PC-3 prostate
# LOX IMVI melanoma = test system: LOX IMVI melanoma
# SK-MEL-28 melanoma = test system: SK-MEL-28 melanoma
# SNB-75 CNS = test system: SNB-75 CNS
# SK-MEL-5 melanoma = test system: SK-MEL-5 melanoma
# UACC-62 melanoma = test system: UACC-62 melanoma
SMILES,growth (HT29 colon),growth (SNB-19 CNS),growth (U251 CNS),growth (PC-3 prostate),growth (LOX IMVI melanoma),growth (SK-MEL-28 melanoma),growth (SNB-75 CNS),growth (SK-MEL-5 melanoma),growth (UACC-62 melanoma)
Oc1cc(N2CC2)c(O)cc1N1CC1,1.49% (active),26.8% (inactive),-2.16% (active),25% (inactive),1.44% (active),-50.9% (active),,,
CC[C@H](C)[C@H](NC(=O)C12CC(NC)(C1)C2)C(=O)N(C)[C@H](C[C@@H](OC(C)=O)c1nc(C(=O)N[C@@H](Cc2ccccc2)C[C@H](C)C(=O)OC)cs1)C(C)C,-4.54% (active),33.5% (inactive),12.7% (inactive),23.6% (inactive),5.36% (active),53.4% (inactive),23.5% (inactive),-31.7% (active),45% (inactive)
N#Cc1ccc(Cl)cc1,84.4% (inactive),108% (inactive),105% (inactive),129% (inactive),106% (inactive),117% (inactive),101% (inactive),106% (inactive),104% (inactive)
CN(N)/N=N/c1nc[nH]c1[N+](=O)[O-],,,,,,,,,21.2% [100 µM] (inactive) and -39.8% [100 µM] (active)
COC12CC3C4=CCOC5CC(=O)N6c7ccccc7C1(CCN2C4)C6C53 (stereo not given),100% (inactive),116% (inactive),93.2% (inactive),105% (inactive),96.9% (inactive),109% (inactive),70.1% (inactive),,104% (inactive)
CCOC(=O)C1C(c2ccco2)C2(C#N)C(=N)OC1(C)C2(C#N)C#N (stereo not given),,,,,,,,,62% [100 µM] (inactive) and 20.8% [100 µM] (inactive)
C[N+]1(C)CCCC1c1cccnc1 (stereo not given),,105% (inactive),94% (inactive),97.6% (inactive),100% (inactive),114% (inactive),98% (inactive),95.4% (inactive),102% (inactive)
COC(=O)C1=CCCN(C)C1,106% (inactive) and 104% (inactive),106% (inactive) and 109% (inactive),107% (inactive),92.9% (inactive),98.3% (inactive) and 99.8% (inactive),110% (inactive) and 108% (inactive),103% (inactive) and 90.3% (inactive),,111% (inactive) and 101% (inactive)
CCOC(=O)C1C(C=C(C)C)C1(C)C (stereo not given),116% (inactive),103% (inactive),99.3% (inactive),93% (inactive),104% (inactive),,,109% (inactive),99.8% (inactive)
CCOC(=O)c1c(SC)nc(-c2ccc(Cl)cc2)sc1=N,,,,,,,,,5.48% [100 µM] (active) and 7.26% [100 µM] (active)
O=C1NC(=O)C(=Cc2ccccc2)C(=O)N1,105% (inactive) and 99% (inactive),106% (inactive),97.4% (inactive) and 92.2% (inactive),81% (inactive) and 96.2% (inactive),94% (inactive) and 97.1% (inactive),104% (inactive) and 115% (inactive),105% (inactive) and 96.5% (inactive),109% (inactive) and 100% (inactive),90.3% (inactive) and 105% (inactive)
COC(=O)C12C3C4C1C1C2C3C41NC(=O)c1csc([C@@H](C[C@H](C(C)C)N(C)C(=O)[C@@H](NC(=O)[C@H]2CCCCN2C)C2CC2)OC(C)=O)n1 (stereo not given in full),-16.7% (active),39.7% (inactive),10.8% (inactive),,16.3% (inactive),57.8% (inactive),45.3% (inactive),-14.7% (active),48% (inactive)
NNC(=S)N/N=C(\C(=O)Nc1cccc(O)c1)C1C(=O)NC(=S)NC1=O,,,,,,,,,90.4% [100 µM] (inactive) and 91% [100 µM] (inactive)
O=S(OO)c1cc(Cl)c(O)c(Cl)c1 (stereo not given),113% (inactive),104% (inactive),94% (inactive),,96.4% (inactive),98.9% (inactive),78.5% (inactive),104% (inactive),101% (inactive)
Cc1cc(N(CCCl)CCCl)ccc1/C=N\NC(=O)c1cccnc1,,94.1% (inactive) and 105% (inactive),82.9% (inactive) and 93.2% (inactive),84.3% (inactive) and 77.6% (inactive),69.4% (inactive),108% (inactive) and 97.8% (inactive),71.5% (inactive) and 86.4% (inactive),88.8% (inactive) and 79.1% (inactive),45% (inactive) and 60.5% (inactive)
CC(C)c1cccc(C(C)C)c1O,99.4% (inactive) and 102% (inactive),123% (inactive) and 94% (inactive),97.2% (inactive) and 99.7% (inactive),99.7% (inactive) and 93.8% (inactive),96.9% (inactive) and 105% (inactive),115% (inactive) and 104% (inactive),109% (inactive) and 81.4% (inactive),110% (inactive),118% (inactive) and 92.1% (inactive)
CCCCCCCCCCCCCCCC[n+]1ccccc1,,-88.4% (active) and -62.6% (active),-90.4% (active) and -76.3% (active),,-72.9% (active) and -79.8% (active),-55% (active) and -30.7% (active),-77.3% (active) and -40.5% (active),-100% (active) and -94.8% (active),-68% (active) and -46.2% (active)
O=c1c2ccccc2nc(-c2ccccc2Cl)n1-c1nnc(C(F)(F)F)s1,30.3% (inactive),33.2% (inactive),16.6% (inactive),,31.3% (inactive),30.2% (inactive),53.9% (inactive),,
C[C@H](O)CCC(=O)c1ccoc1,106% (inactive),100% (inactive),102% (inactive),95.7% (inactive),95.5% (inactive),115% (inactive),,99.9% (inactive),96% (inactive)
CCC1CCC(=O)O1 (stereo not given),107% (inactive) and 110% (inactive),115% (inactive) and 113% (inactive),97% (inactive) and 108% (inactive),,97.5% (inactive) and 103% (inactive),104% (inactive) and 115% (inactive),86% (inactive) and 96.4% (inactive),103% (inactive) and 104% (inactive),114% (inactive)
